This is an account of results in ChEMBL document CHEMBL4513216, “Probing the Open Global Health Chemical Diversity Library for Multistage-Active Starting Points for Next-Generation Antimalarials” (ACS Infect Dis, 2020).

Out of some 65,000 compounds screened, about 2,100 (3.2%) showed an effect of 50% or more. The median lay at about -52%. The entries come from a sample that favours strong results as a whole.

The assay has as its system Plasmodium falciparum. Kind of assay: Screen against P. falciparum Asexual Blood Stage (ABS), at 5uM. The class given is functional, Dd2. The note with it: tested at 5 uM.
On to `O=C(O)CC(NC(=O)c1ccccc1OC(F)F)c1cccs1` (centres undefined), for which the INHIBITION is given as -127%. Take `COc1ccc(C2CCCCCN2CCCNS(C)(=O)=O)cc1` (centres undefined): the INHIBITION was 59.3%. As for `CC(C)(C)n1ncc2c(=O)[nH]c(N3CCC4(CCCCC4)C3)nc21`, the INHIBITION worked out at 52.6%. Next, `Cc1nc2c(c(NCCCN3CCOCC3)n1)CCN(C)C2`: -73.4%; `Cc1cc(NCCNS(=O)(=O)c2cn(C)nc2C)c2ccccc2n1`: 3.35%. Regarding `Cc1nnc(SCCCNc2cc(C3CC3)ncn2)s1`, the INHIBITION is on record as -39.6%. In the case of `COc1ccc(-c2noc(CN3CCc4cncnc4C3)n2)cc1` it was 6.71%; in that of `CC(C)CC(C)NC1CCN(c2cccc(-c3cscn3)c2)CC1` (centres undefined), 51.8%. Regarding `O=c1[nH]c2nc(N3CCSCC3)ncc2c(=O)n1-c1ccc(F)cc1`, the INHIBITION is recorded as -26.3%.

Consider `COCC1CN(Cc2ccccn2)Cc2nn(C)cc21` (centres undefined), for which the INHIBITION is reported as -9.17%. For `CCc1ccc(CN(Cc2ccco2)C(C)C(C)C)nc1` (centres undefined), the INHIBITION is recorded as -199%. Consider `NC(=O)C1(c2cnccn2)CCCN1Cc1ccncc1` (centres undefined), for which the INHIBITION is -58.5%. With `COc1ccc(CCN2CCCC(CN(C)Cc3ccc(C)o3)C2)cc1` (centres undefined), the INHIBITION is -45.9%.

Regarding `CNS(=O)(=O)c1cccc(C(C)NCc2ccc(F)c(F)c2)c1` (centres undefined), the INHIBITION is given as 11.1%. In the case of `CCn1nnc2c1C(COCCN(C)C)CN(Cc1ccco1)C2` (centres undefined) it was -67.6%; in that of `Cc1c(Cl)c(C(=O)NN2CCOCC2)nn1C`, -48.6%; in that of `CC(C)N(C)Cc1cn2c(n1)CN(C(=O)Cc1ccccc1)CC2`, -63.5%.

For `Fc1cccc(C2CCCN2Cc2nnnn2C2CC2)c1` (centres undefined), the INHIBITION was -26.9%. With `CN(C)Cc1cccc(-c2cccnc2C(=O)NCc2cn(C)cn2)c1`, the INHIBITION is reported as -167%. In the case of `Cc1nc(CN2CCC(c3nc4cc(Cl)ccc4o3)CC2)oc1C` it was -53.1%; in that of `CN(C)C(=O)c1cccc(CN2CCN(CCO)CC2)c1`, 61%. For the molecule `CC(NC1CCN(CCS(C)(=O)=O)CC1)c1ccc(Cl)cc1` (centres undefined), the INHIBITION is recorded as 58.2%.

As to `Cc1noc(C)c1CN1CCC2(COCc3cnc(N(C)C)nc32)C1` (centres undefined), the INHIBITION is 26.7%. Take `CS(=O)(=O)N1Cc2cnn(CC3CC3)c2C(COCC2CC2)C1` (centres undefined): the INHIBITION is on record as -13.5%.

`Cc1ccc(CN2CCn3cc(CN4CCN(C)CC4)nc3C2)cc1`: the INHIBITION is given as -112%.

Consider `COc1cc(N2CCC3(CCN(Cc4csc(C)n4)C3=O)C2)ncn1` (centres undefined), for which the INHIBITION stood at -8.45%. Consider `O=C(NCC1CCN(CCc2ccccc2)C1)c1cc(Cl)c[nH]1` (centres undefined), for which the INHIBITION stood at 65.1%. As to `Cn1cc(CNC2CCCOc3c2ccc2ccccc32)cn1` (centres undefined), the INHIBITION worked out at 63.1%. `Cc1ccc(CN2CCC3(CC2)CN(c2ccccc2)C(=O)CO3)o1`: the INHIBITION was determined as -69%. On to `CCCc1nc2c(c(C)c(C)n2Cc2cccnc2)c(N)c1CC`, for which the INHIBITION is 65%. Take `O=C(c1cccnc1SC/C=C/c1ccccc1)N1CCOCC(O)C1` (centres undefined): the INHIBITION was found to be 55.5%. Consider `CNS(=O)(=O)c1ccc(CNC(=O)Nc2cn[nH]c2)cc1`, for which the INHIBITION is on record as -94.2%. In the case of `COc1cccc(CNCC2CCN(CC(C)O)CC2)c1OC` (centres undefined) it was -2.28%; in that of `Cc1ccc(C(CNCc2ccncc2)N2CCOCC2)s1` (centres undefined), -40.9%; in that of `CC(C)(C)c1cn(C2CCN(C3CCSC3)CC2)nn1` (centres undefined), -103%.

`O=c1[nH]nc2c(N3CCOCC3)nccn12`: the INHIBITION is -25.9%.

Regarding `COCC1CC2(CCN(Cc3ccco3)CC2)CN1C(C)C` (centres undefined), the INHIBITION amounted to 64.6%. In the case of `O=C(C[C@@H]1COC[C@H]2CN(C3CCCC3)C[C@@H]12)N1CCCCO1` it was -31.2%; in that of `CS(=O)(=O)c1ccc(CN2CCCCC2c2cccc(F)c2)cc1` (centres undefined), -36.8%. Take `CN1CCCC[C@@H]2[C@H]1[C@@H](c1ccccc1)CCN2S(=O)(=O)N1CCCC1`: the INHIBITION is recorded as 52%.

With `Cn1cc(C2CCCN2C(=O)CCCc2ccccn2)cn1` (centres undefined), the INHIBITION is on record as -94.3%.

Take `CN(C)CCn1ccnc1C1CCCN(c2nccc3ccccc23)C1` (centres undefined): the INHIBITION came out at 57.4%.

Turning to `COc1ccccc1C(=O)N1CC(=O)N(C2CCCCC2)CC(O)C1` (centres undefined), the INHIBITION was -37%. In the case of `CCO[C@H]1C[C@@H](O)C12CCN(C(=O)CC(F)(F)F)CC2` it was -105%; in that of `CN(C(=O)CN1CCCC1Cc1ccccc1)c1ccccc1` (centres undefined), 22.7%. Turning to `CC(C)CCN1C(=O)c2ccc(C(=O)NCCc3c[nH]cn3)cc2C1=O`, the INHIBITION is -19.2%. Turning to `COc1ccc(NS(=O)(=O)C=c2[nH]c(=O)n3cccc3c2=O)cc1Cl`, the INHIBITION is reported as -76.2%.

Consider `COc1ccccc1N1CCC(CNCc2cccc(C#N)c2)C1` (centres undefined), for which the INHIBITION is 3.2%. With `CSCC(CCO)NC(=O)c1cccc(F)c1Cl` (centres undefined), the INHIBITION was 9.25%. As for `CCN1CCCC(O)(CN(C)Cc2c(C)nn(C)c2C)C1` (centres undefined), the INHIBITION is -105%.

In the case of `COCCOCC(=O)N1C[C@@H]2CC[C@H](Oc3ccccc3)[C@@H]2C1`, the INHIBITION was -114%.

For `COc1ccc(Cn2c(C3CCNCC3)cc3cccnc32)cc1`, the INHIBITION is on record as 66.9%. In the case of `COc1cc(CNC(C)c2ccc(F)c(F)c2)cc2c1OCCO2` (centres undefined), the INHIBITION is on record as -7.66%. For `CN(C)C[C@H]1OC[C@@H]2CCN(S(=O)(=O)c3ccc(F)cc3)C[C@@H]21`, the INHIBITION stood at 50.5%.

As to `O=C(NC1CCCC1)O[C@H]1COCCN(c2nc3ccccc3o2)C1`, the INHIBITION is given as -59.6%. Turning to `COC(=O)c1cccc(C(=O)N(CCC#N)CC(C)(C)C)c1`, the INHIBITION is given as -61.6%. With `CN1CCN(c2ncc(-c3cnccn3)c([C@H]3CCCO3)n2)CC1`, the INHIBITION is listed as -10.1%.

Take `CCCc1noc(CCCC(=O)N2CCCC2c2cnn(C)c2)n1` (centres undefined): the INHIBITION turned out to be -37%.

Consider `Fc1cccnc1Oc1cc(F)c(CN2CCCC2)c(Cl)c1`, for which the INHIBITION is on record as -49.5%. On to `COC(=O)c1ccc(S(=O)(=O)NC2CNC(=O)C2)cc1` (centres undefined), for which the INHIBITION amounted to -28.8%. In the case of `COc1cccc(CNCCc2cc(F)cc3c2OCOC3)c1` it was 19.8%; in that of `Cc1nc(CNCC(C)c2nc3ccccc3o2)cs1` (centres undefined), -109%. Turning to `CN1CCCc2cc(-c3cncn3CCNC3CCS(=O)(=O)C3)ccc21` (centres undefined), the INHIBITION is given as -79.3%. Take `O=C(NC1CCCC1)O[C@H]1COCCN(c2nc3ccccc3s2)C1`: the INHIBITION is given as -31.6%.
